SW480 rerep: induces DNA re-replication in SW480 colon adenocarcinoma cells. 1.8% of 340,000 active. AID 624297. SW480 DNA re-replication, Hoechst DNA content imaging, 48 h. Potency, µM (doses to about 46.1 µM), for inactives: at the top dose re-replication activation, actives largely listed as activators; also: % of control where 0% means no effect; nearly all actives have a fitted effect of over 55% in size
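Treated cells incubate 48 hr (37 C, 5% CO2), are stained 40 min with Hoechst, and nuclear fluorescence is enumerated; a rise in nuclei with high DNA signal marks re-replication.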
p53 reactivation: re-activators of mutant p53; H1299 p53-A138V BP100-luciferase reporter, luminescence, 24 h; Potency, µM (titrated, usually from 92.2 µM), without a hit: at the top dose activity change, positive = activation, usual class: activators; 0.063% of 320,000 active; also: % of control where 0% means no effect; nearly all actives have a fitted effect of over 45% in size
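p53-null H1299 cells stably carrying temperature-sensitive p53-A138V and a BP100-luciferase reporter were pinned with compounds (4-point, 1:5 series) and held 24 hrs at 37 deg C. Luminescence was read 10 min after detection reagent.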
MCF10A rerep: DNA re-replication induction in MCF 10a cells; MCF 10A DNA re-replication, Hoechst nuclear intensity, 48 h; 2.9% of 350,000 active; Potency, µM (doses to about 46.1 µM), without a hit: at the top dose activity, positive = re-replication, usual class: activators; also: % of control where 0% means no effect; nearly all actives have a fitted effect of over 50% in size
A-T KAP1 phos: candidate therapy for ataxia-telangiectasia; Potency, µM (titrated, usually from 57.5 µM), for inactives: at the highest dose activation, most hits filed as activators; F2112 A-T fibroblasts, KAP-1 phosphorylation AlphaLISA; neocarzinostatin DNA damage 30 min before lysis; 0.19% of 320,000 active; also: % of control where 0% means no effect; nearly all actives have a fitted effect of over 45% in size
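hTERT-immortalized A-T patient fibroblasts (F2112), 500 cells/well in OPTI-MEM, 1% FBS, got compounds for 60 min, then NCS for 30 min at 37C. Lysates were then assayed for phospho-KAP-1 by AlphaLISA (anti-pKAP1 donor, anti-KAP1 acceptor beads), 6 hr at 25C.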
ELG1 genotox: genotoxicity induction in ELG1-luciferase HEK293T cells. HEK293T ELG1-luciferase reporter, luminescence, 16 h. Potency, µM (highest dose often 46 µM), inactives show top-dose activity change, positive = activation, usual class: activators. 1.3% of 330,000 active. AID 504466; also: % of control where 0% means no effect; nearly all actives have a fitted effect of over 60% in size
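DMSO vehicle served as control against compound-treated ELG1-luciferase HEK293T cells; exposure lasted 16 hr at 37 °C and 5% CO2, followed by ONE-Glo luminescence detection after 30 min.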
ELG1 repair inh: blocks ELG1-dependent DNA repair in HEK293T cells. HEK293T ELG1-luciferase reporter, luminescence, 16 h; DNA damage induced by 5-fluorouridine. Potency, µM (top dose mostly 46.1 µM), for the others: top-dose activity change, negative = inhibition, actives largely listed as inhibitors. 2.3% of 330,000 active. AID 504467; also: % is scaled to controls: 0 for no effect and ±100 for the full control effect; nearly all actives have a fitted effect of over 55% in size
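In this reporter screen, reduction of luminescence relative to DMSO vehicle indicated activity. Compounds and 5-fluorouridine were added together to 2,000 cells per well, incubated for 16 hr at 37 °C, then developed with ONE-Glo.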
Numbers without * were called inactive; ? = inconclusive; . = not tested or not shown; [ ] = dose if it differs, or a comment. This is a sample that favours compounds with a hit; in the whole collection about 7.1% have one here. Calls follow the shape of the dose curve; as a rule, active = well fitted curve in the direction sought with a large enough effect; inconclusive = small, poorly fitted or top-dose-only effect, or another doubt; inactive = no such curve, though single readings can be large; an effect the other way counts as inactive or inconclusive. Potency is read from the fitted curve at half-maximal effect.

SMILES	SW480 rerep	p53 reactivation	MCF10A rerep	A-T KAP1 phos	ELG1 genotox	ELG1 repair inh
COc1cccc(CNC(=O)Cn2c(=O)n(CCC(=O)N3CCCCC3)c(=O)c3sccc32)c1	6%	-15%	1%	4%	-7%	-28%
Cc1ccc(C(C(=O)NCc2ccc(F)cc2)N(Cc2ccco2)C(=O)c2snc(C(N)=O)c2N)o1 (configuration not stated)	18%	-3%	16µM*	-5%	-7%	21µM*
CN1C(=O)C(O)(CC(=O)c2cccc(-n3cccc3)c2)c2ccccc21 (configuration not stated)	0%	-10%	5%	-1%	2%	-1%
CCN(CC(=O)Nc1c(F)cccc1F)C(=O)CCc1nc2cc(S(=O)(=O)N3CCOCC3)ccc2n1C	0%	12%	-1%	5%	0%	9%
COC(=O)c1cc(C(=O)OCC(=O)c2ccc3c(c2)NC(=O)CO3)cc([N+](=O)[O-])c1	-4%	-2%	0%	2%	-2%	6%
O=C(O)CNC(=O)c1ccc(OC(F)F)cc1	-8%	11%	26%	?	0%	3%
COc1ccc(C(=O)Nc2ccccc2N2CCN(C(=O)c3ccccc3)CC2)cc1Br	-1%	-6%	5%	4%	-21%	21µM*
COC(=O)c1nn(-c2ccc3c(c2)OCO3)cc1O	1%	18%	4%	-2%	?	?
COc1cc(NC(=O)CN2C(=O)COc3ccc(S(=O)(=O)N4CCOCC4)cc32)cc(OC)c1	-12%	-6%	1%	4%	0%[9.26 µM]	5%
CCOc1cc(C(=S)N2CCOCC2)ccc1OC	1%	-1%	13µM*	4%	-1%	0%
Cc1ccc(CSc2nc3c(c(N(C)C)n2)CCCC3)cc1	15µM*	-9%	13µM*	7%	?	-4%
CCOC(=O)c1cc(-c2ccccc2)sc1NC(=O)C(C)N1C(=O)NC(C)(c2ccc(Cl)cc2)C1=O (configuration not stated)	6%	-3%	13%	-3%	-6%	26µM*
Cc1ccccc1/C=C/c1nc2ccccc2c(=O)[nH]1	?	-1%	18µM*	2%	10µM*	?
O=C(CN1C(=O)NC(c2ccccc2)(c2ccccc2)C1=O)NC1CCCCC1	?	-11%	23%	-10%	3%	2%
CCOC(=O)c1ccc(Nc2cnc3ccccc3n2)cc1	-3%	-5%	?	0%	9.2µM*	?
O=C1N=C(N2CCCC2)S/C1=C\c1cn[nH]c1-c1ccccc1	-2%	-8%	14%	1%	10%	-17%
O=C(Nc1ccc(Br)c2ccccc12)c1ccc2ccccc2c1O	2%	9%	3.3µM*	10%	-19%	?
Cc1ccn2cc(-c3ccc(S(=O)(=O)N4CCOCC4)cc3)nc2c1	.	10%	.	22%	7%	?
COc1ccc(C(=O)NC(=S)Nc2cccc(Cl)c2N2CCOCC2)cc1[N+](=O)[O-]	7.3µM*	-1%	-4%	1%	-4%	?
O=C1CC(Nc2ccc(N3CCOCC3)cc2)C(=O)N1c1ccccc1 (configuration not stated)	?	-4%	8.2µM*	-7%	3%	4%
C[C@H](CO)N1C[C@H](C)[C@@H](CN(C)C(=O)Nc2ccc(C(F)(F)F)cc2)Oc2c(NC(=O)Nc3ccc(C(F)(F)F)cc3)cccc2C1=O	-4%	-8%	?	5%	-7%	16µM*
CC(C)n1cc(/C=C/c2cc[n+](C)cc2)c2ccccc21	18µM*	-1%	6.5µM*	-6%	-11%	?
C#CCOc1ccc(C2C3=C(COC3=O)Nc3cc4c(cc32)OCO4)cc1OC (configuration not stated)	0.52µM*	9%	?	-8%	?	-10%
CCc1ccc2c(c1)C(=O)C[C@]1(CCC[C@H](C)C1)O2	-7%	0%	4%	?	?	-3%
COc1ccc(/C=N/OCC(=O)N=Nc2c(O)[nH]c3ccc(Br)cc23)cc1	1%	-4%	24%	-5%	11%	?
SMILES	SW480 rerep	p53 reactivation	MCF10A rerep	A-T KAP1 phos	ELG1 genotox	ELG1 repair inh
CN(C)C=Nc1ncc2c3ccccc3n(CCN(C)C)c2c1C#N	?	-4%	?	0%	-8%	6.5µM*
C/C(=N\NC(=O)C12CCC(C)(C(=O)O1)C2(C)C)c1ccccc1O (configuration not stated)	3.7µM*	18%	?	-4%	5%	21µM*
O=C(O)CSc1nnc(NC(=O)c2ccc3c(c2)OCO3)s1	5%	0%	6%	-1%	-12%	-10%
CCCCCN(C(=O)CCC(=O)OCC(=O)N(C)Cc1ccccc1C)c1c(N)n(CCCC)c(=O)[nH]c1=O	6%	-4%	4%	7%	1%	6%
COc1ccc(N2CCN(c3cc(C)c4ccc(C)cc4n3)CC2)cc1	6%	-3%	21µM*	-3%	-9%	-28%
N#CNC(=Nc1cccc(F)c1)SCc1ccccc1F	3%	?	4.6µM*	1%	-2%	-1%
Cc1cc(C(=O)N2CCCC(C(=O)c3cccc(C(F)(F)F)c3)C2)n[nH]1 (configuration not stated)	17%	14%	-1%	9%	0%	3%
Cc1csc(NC(=O)c2ccccc2)n1	11%	6%	7%	-9%	?	?
Cc1ccc(N2C(=O)C3C4CCC(O4)C3C2=O)c(OC(F)F)c1 (configuration not stated)	-13%	-5%	-2%	-1%	-1%	10%
COc1ccc(N(CC(=O)N/N=C/c2cccnc2)S(=O)(=O)c2ccc(C)cc2)cc1OC	0%	-2%	-8%	-2%	0%	2%
CC(=O)CCn1cc([N+](=O)[O-])nc1C	-6%	1%	1%	-5%	3%	-1%
CCOC(=O)c1cnc2ccc(C)cc2c1Sc1ccccc1	0%	3%	?	14%	20%	?
CSc1ccc(C2c3[nH]c4ccccc4c3CCN2C(=O)c2cc(C)n(C)n2)cc1 (configuration not stated)	.	7%	.	-3%	?	?
S=C(Nc1ccc(Cl)cc1)NC1CC2CCCC(C1)N2C1CCCC1 (configuration not stated)	23µM*	-4%	?	0%	-7%	-6%
CC(C)(C)OC(=O)C[C@H]1C/C=C\C[C@H](CC(=O)NCCO)C(=O)N2CCC[C@@H]2COC1=O	-1%	7%	15%	-1%	1%	16%
CCOC(CCn1c(SCc2ccc([N+](=O)[O-])cc2)nc2ccccc2c1=O)OCC	-52%	-4%	-3%	2%	-6%	15µM*
O=C(CSc1nc2ccc(N3CCOCC3)cc2c(=O)n1CCc1ccccc1)NCC1CCCO1 (configuration not stated)	29%	4%	23µM*	-1%	-17%	?

Screening data as filed in PubChem BioAssay.
